# Data: the supplement of paper PMC3334620
# Whole data set: some 33,000 sequences, median “E-score (-0.5 to 0.5)” near -0.054, cut for the highest 2% near 0.35. The full list was thinned out, with the highest values kept by preference.
# Target: T1, Stb5 (UniProt P38699)
# T1 sequence: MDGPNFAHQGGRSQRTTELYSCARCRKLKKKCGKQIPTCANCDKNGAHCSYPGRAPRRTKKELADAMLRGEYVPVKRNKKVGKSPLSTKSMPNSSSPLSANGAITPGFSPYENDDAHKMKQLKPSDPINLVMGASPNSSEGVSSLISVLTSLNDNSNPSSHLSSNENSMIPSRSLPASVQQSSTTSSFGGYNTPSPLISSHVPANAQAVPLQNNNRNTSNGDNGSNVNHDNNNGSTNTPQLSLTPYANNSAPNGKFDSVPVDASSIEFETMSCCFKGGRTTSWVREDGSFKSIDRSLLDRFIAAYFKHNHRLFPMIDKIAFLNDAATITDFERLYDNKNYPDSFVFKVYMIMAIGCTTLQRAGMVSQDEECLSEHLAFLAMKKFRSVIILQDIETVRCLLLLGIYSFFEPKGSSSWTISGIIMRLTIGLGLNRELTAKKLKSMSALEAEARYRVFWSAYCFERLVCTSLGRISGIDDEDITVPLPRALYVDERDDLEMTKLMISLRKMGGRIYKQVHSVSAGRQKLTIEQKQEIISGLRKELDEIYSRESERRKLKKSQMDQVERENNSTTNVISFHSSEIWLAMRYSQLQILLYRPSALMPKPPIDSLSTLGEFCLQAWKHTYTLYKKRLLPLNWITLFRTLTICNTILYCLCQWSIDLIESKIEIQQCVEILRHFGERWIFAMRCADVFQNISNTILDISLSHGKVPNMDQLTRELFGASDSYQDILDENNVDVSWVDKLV
# Test: PBM E-score (8-mer binding enrichment) (E-score (-0.5 to 0.5)); higher = stronger / more preferred TF binding
# Conditions: protein concentration: 200 nM; construct: GST-full length
# Procedure: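 Universal 'all 10-mer' protein binding microarrays (Agilent AMADID 015681) probed with GST-tagged S. cerevisiae TFs (full-length or DBD) made by in vitro transcription/translation (PURExpress), about 100-200 nM. Bound TF was detected with fluorescent anti-GST. Each ungapped 8-mer (which stands for itself and its reverse complement) is scored by the PBM enrichment score (E-score), a modified Wilcoxon-Mann-Whitney statistic from -0.5 to +0.5, computed with the Universal PBM Analysis Suite. Scale: above 0.35 generally sequence-specific binding.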
row,Sequence,PBM E-score
1,AGCGGGGC,0.356
2,CGGTGGCA,0.299
3,AGTCCACC,0.0594
4,ATGGCAAC,-0.184
5,ATTCCGGA,0.115
6,CGGGGACC,0.051
7,CATCTAGG,-0.139
8,AAAAGCCC,0.324
9,CGGTACTA,0.474
10,AGGAGGTA,-0.0118
11,TACCCCGA,0.407
12,ATGACCGG,0.308
13,CTCACCGA,0.248
14,AGGCGGGC,0.275
15,GTCCGACA,0.403
16,AACCGATC,0.106
17,AACCGCCT,0.0427
18,CTGTCGGA,0.349
19,AGTCCGTC,0.389
20,AGCATCGG,0.214
21,AGTCTGGG,-0.291
22,CGGTGAAC,0.177
23,ACCACCGG,0.406
24,ACGCAGAG,-0.218
25,CCCGCCCG,0.298

row,Sequence,PBM E-score
1,TTTCAAAA,-0.0616
2,ACCGGCAG,0.277
3,CCACCGCA,0.245
4,GCCCGACA,0.334
5,CTGCACTA,-0.0814
6,AACGTCCA,-0.0958
7,GACGGTGA,0.325
8,GGTGGACA,0.00374
9,ATTACCGA,0.38
10,AGCCCGCT,0.317
11,AAAGTCCG,0.466
12,CCACCGAA,0.117
13,AGGCCGAT,0.295
14,ATCGGCGG,0.363
15,GGGAAATA,0.134
16,GATACTCC,0.146
17,GACCGCAC,0.18
18,ACCGGACT,0.376
19,CCCATTAG,-0.361
20,CGGGGGCA,0.275
21,AGCGGGGG,0.277
22,AAGTCCTA,0.0926
23,CAAGCGGA,0.223
24,CGCTTACG,0.123
25,AGCTCCGG,0.362

row,Sequence,PBM E-score
1,AAAGCCCT,-0.125
2,ATTTAGAG,-0.138
3,CATTTCTA,0.0892
4,ACTTCGCT,-0.0885
5,ATCTCCCG,0.124
6,AAGGAGGT,-0.0343
7,AGAGTCCC,0.0723
8,ATCGGGGC,0.356
9,ATTCGCCC,0.125
10,AACGGGTG,0.155
11,ACCCGACG,0.287
12,CACGTCAG,-0.163
13,AAATGGAT,-0.168
14,GAATCCGC,0.0516
15,CTCCCCGA,0.225
16,GCACTGGC,-0.0607
17,CCCGAGAG,0.0886
18,ACGGATAG,-0.0573
19,CCGTCGTC,0.161
20,AAGGCTTG,-0.305
21,ATTGCATA,-0.0781
22,ATGCCGTG,0.144
23,AGCGGGAC,0.303
24,CGGCATCA,0.387
25,TCTGCAGA,0.00207

row,Sequence,PBM E-score
1,AATGGTTC,0.00524
2,ATCTCCCC,0.0718
3,CGCCGACC,0.345
4,CCCTCCGG,0.122
5,CCAGCGCG,-0.0713
6,GAGTCCGC,0.371
7,TCGACAAA,-0.183
8,GCCGACAC,0.239
9,AAAGATCG,-0.0774
10,GGGAATAC,0.302
11,GGCGGCAC,0.343
12,ATAGCCGA,0.216
13,AACGCCCG,0.24
14,ATGAAAGC,-0.0893
15,ACACGGTA,0.144
16,ATACCGCG,0.33
17,AACAGCGG,0.366
18,CAACCCGC,0.169
19,AATGACCG,0.365
20,AACCGTCG,0.212
21,AAGTCCTC,-0.066
22,ACGGCGAG,0.043
23,ACCCGCCC,0.276
24,GGTCGCGA,-0.0386
25,AAGCCCTG,-0.101

row,Sequence,PBM E-score
1,CGTTGGAC,-0.0247
2,ACCTTTAG,0.0714
3,CGGAATTA,0.417
4,GCGGGGGA,0.261
5,GGCCCCGA,0.23
6,GAGCCTCC,-0.123
7,GCCATACA,-0.138
8,AGGTGTCC,-0.164
9,GAAGGGGC,-0.11
10,CTACCGAC,0.264
11,ACGGTCAG,-0.0787
12,ACATACCG,0.28
13,CCGCCGGC,0.421
14,GCTCCGCA,0.173
15,CGGGACTA,0.451
16,CGACGGAG,0.339
17,ACGCCCGC,0.28
18,AGTCGGGC,0.312
19,ATGACCGC,0.381
20,CATTTTAG,0.189
21,AGCCCCCC,-0.282
22,CTAAAGCC,0.228
23,CTATCGGA,0.402
24,CCGCCGTC,0.29
25,AGCGCCGG,0.376

row,Sequence,PBM E-score
1,ACCGCACG,0.153
2,AGGCCCGC,0.36
3,CGACTTAA,-0.0485
4,GCCCAAGA,-0.114
5,GCACTCAA,-0.0587
6,GCCTCGCA,-0.0909
7,CACCGGAC,0.413
8,AAAGTCCT,0.108
9,CGTCGGAG,0.343
10,CAGTCAAG,-0.338
11,CGCACTTA,0.368
12,GCCCCGAA,0.198
13,ATTGGAAA,-0.0189
14,CGGGGTAA,0.424
15,AGGCGTCA,-0.0617
16,GCCATTAA,-0.0877
17,CGCCGACG,0.395
18,ATAACCCG,0.228
19,CACCGGAG,0.379
20,AAACCCGA,0.395
21,GAGAGGCC,-0.0937
22,CAGCCCGC,0.141
23,CGGAAATA,0.399
24,GACACCCC,0.014
25,ACGCCGGG,0.306

row,Sequence,PBM E-score
1,CCCGCTAC,0.216
2,CACCGGTG,0.408
3,TGTACGAA,-0.0429
4,AGACGGAC,0.331
5,CGCATCAA,0.126
6,CTACTCCC,-0.0111
7,CCCCCGAC,0.349
8,CGGAGGTC,0.122
9,CATCTCCG,0.276
10,ACCCTGTG,-0.19
11,CTCTCCGC,0.0985
12,ACCCCGAC,0.444
13,GAACGTTC,-0.114
14,AGGGCGAG,-0.295
15,CATAAAGC,-0.0703
16,CCCTCTTA,-0.167
17,ACCGACGC,0.306
18,CCGCGGAC,0.362
19,ACACCGAA,0.386
20,CCCGCTGC,0.209
21,AACACCTG,0.179
22,CGAAGAGA,-0.138
23,ATCGTATC,-0.175
24,CCCGGGTC,0.352
25,ATGCGACC,0.0704

row,Sequence,PBM E-score
1,ACTGTTAC,-0.163
2,AAATGAGA,-0.261
3,CAGCGTAG,-0.0828
4,ACGGACCA,0.237
5,CTCCACAG,-0.313
6,GGCCTCCC,-0.0321
7,CAGCACCG,0.313
8,ATTGTCCC,0.0499
9,CATCGGGG,0.313
10,AACCGACA,0.181
11,ATATGTCC,0.406
12,CGTCATGA,-0.0111
13,CAGCTGTC,-0.31
14,ACCGGGGC,0.359
15,GCGATTCA,0.00506
16,CGGCGGGC,0.361
17,ACTAGACA,-0.184
18,AAACCGAT,0.121
19,AAGCGCCT,0.0194
20,CGGCAGTC,0.11
21,CAAGTCCC,0.00375
22,GATTAGTA,0.0787
23,GTAAGATA,0.0697
24,AGCTCCTC,-0.184
25,CAGCGTAA,-0.168

row,Sequence,PBM E-score
1,GGTCGGCA,0.375
2,CCCTCGAA,-0.222
3,ACCGCCCC,0.367
4,TCACCGAA,0.217
5,GGGTACTA,-0.0611
6,GCGGTGCC,0.387
7,CGGAGCTC,0.249
8,CTAACACA,-0.0526
9,ATACCTCG,-0.173
10,CGGTTTTA,0.41
11,ACCCCCGC,0.398
12,CGCCGAGC,0.261
13,ACACCCGG,0.234
14,ATGGCTTA,-0.119
15,AAGCCCGT,0.417
16,ACACCGTG,0.416
17,CTTTTTGA,-0.162
18,CTCCGGTA,0.316
19,GGGATTTA,0.351
20,GGCTCTTA,0.0283
21,ACACTATG,-0.13
22,GTTATCGA,-0.0558
